High-throughput results from PubChem.
This is a sample that favours compounds with a hit; in the whole collection about 3.1% have one here.
PAX8 inh HTS – lowers PAX8-driven luciferase in RMG-I cells | AID 652154 | 1.2% of 360,000 active | RMG-I TPO-luciferase reporter, SteadyGlo, 24 h | inhibition, % at 12.6 µM;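 active = mean replicate inhibition at least 60% with every replicate also reaching 60%; inconclusive = only one of the two criteria is met; inactive = mean below 60% and not all replicates reaching 60%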;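 note: luciferase light reporting Pax8 driven TPO promoter activity; plate controls were median of neutral control wells for no effect and mitoxantrone controls for full effect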
EBV LMP1 NFkB – reduces LMP1-driven NF-kappaB luciferase signal | inhibition, % at 12.5 µM | AID 504558 | LMP1-induced NF-kappaB luciferase reporter cells, luminescence | 0.69% of 350,000 active; in the data active = inhibition above about 41%; inconclusive = no clear call, values can overlap the other calls;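 note: 0% = neutral control wells and 100% = reference inhibitor control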
TWEAK Fn14 block – TWEAK-Fn14 signaling inhibition | TWEAK-stimulated Fn14 reporter cells, luciferase luminescence, 8 h | inhibition, % at 10 µM | 2% of 360,000 active | AID 1159606; in the data active = inhibition above about 50%
LGR2 inh – inhibitors of bursicon-induced Drosophila LGR2 receptor cAMP signaling; HEK293 LGR2, CRE-luciferase, bursicon-stimulated, 4 h; inhibition, % at 9.99 µM; 0.35% of 380,000 active;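 active = drop in luminescence signal, shown as inhibition above about 50% in the replicate tests, limit read from the data, passing the limit was not always enough; inconclusive = probably only some replicates passing the limit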;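 note: agonist challenge used bursicon conditioned medium at about half maximal strength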
TROY signal inh – TROY signaling inhibition; 0.98% of 360,000 active; inhibition, % at 10 µM; Q293 LMP1-TROYcd NF-kB luciferase reporter, 4 h; AID 1347056;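 active = compounds whose plate-normalised and pattern-corrected inhibition of the luciferase reporter signal at the single screening dose is 50% or more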
EWS-Fli inh – blocks EWS/Fli oncoprotein-driven transcription; A673 NR0B1-luciferase reporter, viability-normalised; inhibition, % at 12.6 µM; 0.67% of 350,000 active;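 active = mean inhibition of at least 50% after viability correction, with every replicate also passing that limit; inconclusive = mean reaches 50% but only one of two replicates passes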;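 note: firefly luciferase signal divided by Alamar Blue viability fluorescence both relative to DMSO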
Active calls of the source: *; ? = inconclusive; . = no result shown.

SMILES	PAX8 inh HTS	EBV LMP1 NFkB	TWEAK Fn14 block	LGR2 inh	TROY signal inh	EWS-Fli inh
C[C@@H]1CCCCO[C@@H](CN(C)Cc2ccccc2)[C@H](C)CN([C@H](C)CO)C(=O)c2cc(NC(=O)Nc3ccccc3)ccc2O1	3	.	.	9	.	12
Cc1noc(C)c1NC(=O)Nc1ccc2c(c1)C(=O)N([C@@H](C)CO)C[C@H](C)[C@@H](CN(C)C(=O)c1ccccc1)OCCCC[C@@H](C)O2	-41	.	.	-2	.	-1
Oc1ccc(-c2nc3c4c(ncn3n2)-c2ccccc2CC42CCCC2)cc1	.	-8	77*	0	30	.
C[C@H](CO)N1C[C@H](C)[C@H](CN(C)C(=O)Nc2ccc(F)cc2)Oc2ccc(NC(=O)Nc3ccccc3)cc2C1=O	8	.	.	13	.	-3
COc1ccc(S(=O)(=O)Nc2cccc(-c3ccc4nncn4n3)c2)cc1F	4	6	2	-3	11	56*
CN(C)c1ccc2c(c1)[C@@H]1C[C@@H](CC(=O)NCc3ccc(-c4ccccc4)cc3)O[C@@H](CO)[C@@H]1O2	16	.	.	-19	.	55*
O=NN(C(=O)NCc1cccnc1)C1CCCCC1	-1	.	4	5	58*	-8
CC1(Cc2ccc(F)cc2)C(=O)Nc2ccc(-c3cccnc3)cc21 (stereo unspecified)	-4	.	64*	28	25	5
CCC1(C)Cc2[nH]c(=O)c(C#N)cc2CO1 (stereo unspecified)	6	-12	86*	-21	8	1
COc1ccccc1S(=O)(=O)N1C[C@H](O)COC[C@@H]2O[C@@H](CC(=O)O)CC[C@H]21	-4	.	.	-9	.	2
Cc1ccc(Nc2nc(N)nc(CSc3nc4ccccc4s3)n2)cc1	.	-20	83*	.	44	.
Cc1ccc(C(=O)Nc2ncc(Cc3ccccc3)s2)o1	-150	-9	66*	.	-5	.
CC(=NNC(=S)Nc1ccccc1)c1ccccn1	29	72*	-68	27	-38	-4
Cc1cc(C)n(CCC(=O)N/N=C/c2c(O)ccc3ccccc23)n1	47	56*	36	24	19	10
O=c1c2ccccc2nc(/C=C/c2cccc([N+](=O)[O-])c2)n1CCO	12	0	4	12	3	15
O=Cc1s/c(=N\S(=O)(=O)c2ccccc2)n(CCCCl)c1Cl	76*	3	96*	72*	35	55*
C/C=C/c1ccc([C@H]2[C@@H](CO)N3C(=O)CN(Cc4ccc(C(=O)OC)cc4)C[C@H]23)cc1	12	.	.	5	.	3
O=S(=O)(c1ccc(Cl)cc1)c1snnc1-c1ccccc1	.	-3	88*	.	49	.
O=C(OCC(=O)N1CCN(C(=O)c2ccco2)CC1)c1ccccc1C(=O)c1ccc(Cl)cc1	.	5	6	.	-8	.
CC1CN/C(=C\C(=O)c2ccc(Cl)cc2)C(=O)N1 (stereo unspecified)	.	33	73*	.	-13	.
CCOC1CCCC(n2cnc3c(=S)nc[nH]c32)O1 (stereo unspecified)	83*	0	-8	-12	-24	-1
Cc1ccc(S(=O)(=O)Nc2ccc3c(c2)C(=O)N([C@H](C)CO)C[C@@H](C)[C@@H](CN(C)CC2CCCCC2)OCCCC[C@H](C)O3)cc1	27	.	.	-4	.	12
C[C@@H]1CCCCO[C@@H](CN(C)C(=O)Nc2ccc(F)cc2)[C@@H](C)CN([C@@H](C)CO)C(=O)c2cc(NC(=O)CCCN(C)C)ccc2O1	.	.	.	-4	.	-10
Cn1c(NCC(O)c2ccccc2)nc2c1c(=O)n(Cc1ccc(Cl)c(Cl)c1)c(=O)n2C (stereo unspecified)	.	10	49	25	54*	.
O=C(c1cccc(OCc2ccccc2)c1)N1CCOCC1	-7	1	14	-5	-5	-12
SMILES	PAX8 inh HTS	EBV LMP1 NFkB	TWEAK Fn14 block	LGR2 inh	TROY signal inh	EWS-Fli inh
COc1ccc(NC(=O)Nc2ccc3c(c2)C(=O)N([C@@H](C)CO)C[C@@H](C)[C@@H](CN(C)C(=O)c2ccccc2)OCCCC[C@@H](C)O3)cc1	15	.	.	-9	.	-2
CN1C(=O)c2cc(NS(C)(=O)=O)ccc2OC[C@H]2O[C@@H](CC(=O)Nc3cccc(F)c3)CC[C@@H]21	17	.	.	5	.	-4
CC(C)c1ccc(/C=C/C(=O)NC(=S)Nc2ccc(CN3CCOCC3)cc2)cc1	5	11	100*	7	71*	-1
O=C(Cc1ccccn1)NCC[C@@H]1CC[C@H](NC(=O)Nc2ccccc2)[C@@H](CO)O1	-4	.	.	12	.	-1
C[C@H](CO)N1C[C@H](C)[C@@H](CN(C)C(=O)c2ccncc2)OCCCC[C@H](C)Oc2ccc(NS(=O)(=O)c3ccccc3)cc2C1=O	-5	.	.	6	.	-6
Cc1cc(OCC(=O)Nc2ccccn2)c2c(C)cc(=O)oc2c1	-14	49*	-42	-19	-14	.
CC(C)CC#Cc1ccc2c(c1)O[C@@H](CN(C)S(=O)(=O)c1ccc(F)cc1)[C@@H](C)CN([C@@H](C)CO)S2(=O)=O	95*	.	.	47	.	19
Cc1ccc(S(=O)(=O)N(C)C[C@@H]2Oc3c(NS(=O)(=O)c4ccc(F)cc4)cccc3C(=O)N([C@H](C)CO)C[C@H]2C)cc1	-9	.	.	-1	.	0
COCC#Cc1ccc([C@H]2[C@H]3CN(C(=O)c4cccnc4)CC(=O)N3[C@H]2CO)cc1	.	.	.	-8	.	15
COc1ccc(S(=O)(=O)Nc2ccc3c(c2)C(=O)N([C@@H](C)CO)C[C@@H](C)[C@H](CN(C)Cc2ccc(Cl)c(Cl)c2)OCCCC[C@@H](C)O3)cc1	73*	.	.	-32	.	12
CCOc1ccccc1Nc1nc(-c2sc(NC(=O)c3cccc(Cl)c3)nc2C)cs1	-39	-24	64*	.	2	-37
Cc1ccc(C(=O)CSc2nnnn2C(C)C)c(C)c1	2	46*	90*	.	53*	.
COc1ccc(NC(=O)N(C)C[C@H]2OCCCC[C@H](C)Oc3ccc(NC(=O)NC4CCCCC4)cc3C(=O)N([C@@H](C)CO)C[C@H]2C)cc1	-10	.	.	9	.	1
CC(CCN1CCOCC1)c1ccccc1 (stereo unspecified)	-6	12	60*	12	5	4
O=C(COC(=O)C12CC3CC(CC(O)(C3)C1)C2)Nc1ccc(Br)cc1F	-239	-31	33	-77	58*	-6
C[C@@H]1CCCCO[C@@H](CN(C)Cc2ccc(C(F)(F)F)cc2)[C@@H](C)CN([C@H](C)CO)C(=O)c2cc(NS(=O)(=O)c3ccc(F)cc3)ccc2O1	-2	.	.	15	.	-14
C[C@@H]1CN([C@@H](C)CO)S(=O)(=O)c2ccc(C#Cc3cccc(F)c3)cc2O[C@@H]1CN(C)C	.	.	.	-12	.	9
NC(=O)c1ccc2c(c1)OCCO2	.	1	16	.	.	.
